Pf Dd2 inh – inhibitors of Plasmodium falciparum Dd2 growth; AID 1159554; P. falciparum Dd2 growth, SYBR Green, 72 h; hits give low values; activity change, % at 10 µM; 94,000 compounds, 2.3% hits; in the data active = activity change below about -80%; inconclusive = no clear call, values can overlap the other calls
T cruzi growth-1 – T. cruzi proliferation inhibition; T. cruzi beta-gal in NIH3T3, GalScreen luminescence, 90 h; inhibition, % at 8.34 µM; 77,000 compounds, 5.9% hits;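 active = mean inhibition above about 93%, with at least 55% of replicates each passing it, limit read from the data, passing the limit was not always enough; inconclusive = only one of those two conditions holds; inactive = neither condition holds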
C diff HTS – C. difficile growth inhibition | 86,000 compounds, 0.25% hits | Clostridium difficile clinical isolate growth, OD600, 24 h; hits give low values | growth activity, negative = inhibition, % at 16 µg/mL (by protocol);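 active = mean growth activity at or below -80% and every replicate also at or below -80%; inconclusive = mean at or below -80% but some replicate above -80%; inactive = mean growth activity above -80%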;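 note: 0% = DMSO wells and -100% = levofloxacin 16 µg/mL wells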
T cruzi growth-2 – Trypanosoma cruzi proliferation inhibition. shares compounds with T cruzi growth-1. T. cruzi beta-gal in NIH3T3, GalScreen luminescence, 90 h. inhibition, % at 8.35 µM. 5,600 compounds, 72% hits. AID 651739;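 active = mean replicate inhibition above about 95% and at least 55% of replicates individually reaching it, limit read from the data; inconclusive = only one of the two criteria is met; inactive = neither criterion is met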
T cruzi growth-3 – inhibitors of T. cruzi proliferation; inhibition, % at 2.09 µM; shares compounds with T cruzi growth-1; 5,600 compounds, 21% hits; AID 651740; T. cruzi beta-gal in NIH3T3, GalScreen luminescence, 90 h;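 active = mean inhibition above about 95%, with at least 55% of replicates also reaching it, limit read from the data; inconclusive = meets just one of the two conditions; inactive = meets neither condition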;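 note: plate controls were neutral control median for no effect and positive control median for full effect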
3T3 cytotox – cytotoxicity in mouse NIH/3T3 fibroblasts. cytotoxicity (signal decrease), % at 8.35 µM. 5,600 compounds, 14% hits. NIH/3T3 viability, CellTiter-Glo ATP luminescence, 90 h. shares compounds with T cruzi growth-1;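 active = mean signal decrease across replicates above about 35% based on untreated-well scatter, with enough replicates individually passing, limit read from the data; inconclusive = no rule stated though some were filed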;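 note: 0% = median of neutral control wells and 100% = median of positive control wells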
NIH3T3 tox 2 – cytotoxicity in mouse NIH/3T3 fibroblasts; shares compounds with T cruzi growth-1; NIH/3T3 viability, CellTiter-Glo ATP luminescence, 90 h; inhibition, % at 24.9 µM; 5,600 compounds, 56% hits; AID 651744;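 active = mean loss of cell viability signal at or above a set limit, and enough replicates individually reaching it; inconclusive = meets only the mean limit or only the replicate share; inactive = meets neither condition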;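 note: 0% = median of neutral control wells and 100% = median of positive control wells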
* = called active by the depositor; ? = inconclusive; · = not tested or not shown; ! = repeats disagree. A selection: hits, their analogues and other compounds. The true share with any hit is near 6.8%.

SMILES	Pf Dd2 inh	T cruzi growth-1	C diff HTS	T cruzi growth-2	T cruzi growth-3	3T3 cytotox	NIH3T3 tox 2
CN1C(=O)c2cc(NC(=O)c3cccc(C(F)(F)F)c3)ccc2OC[C@@H]2O[C@@H](CC(=O)NCCN3CCCC3)CC[C@H]21	-15.0	2.3	-10.1	·	·	·	·
COc1ccc(NC(=O)Nc2ccc3c(c2)C(=O)N([C@@H](C)CO)C[C@H](C)[C@H](CN(C)C)OCCCC[C@H](C)O3)cc1	-25.8	96.1*	-0.4	64.1	-39.3	-10.3	3.6
C[C@H]1CN([C@@H](C)CO)C(=O)c2cccc(NC(=O)c3cnccn3)c2O[C@@H]1CN(C)S(=O)(=O)c1ccccc1	17.5	-1.2	·	·	·	·	·
O=C(C[C@H]1CC[C@H](NC(=O)Nc2ccc3c(c2)OCO3)[C@@H](CO)O1)NCCCN1CCOCC1	8.2	-1.2	-1.4	·	·	·	·
CN(C)CC(=O)N1[C@@H](CO)[C@@H](c2ccccc2)C12CN(C(=O)C1CCCC1)C2	9.0	·	9.3	·	·	·	·
CS(=O)(=O)N1[C@@H]2c3ccc(-c4ccc(F)cc4)c(=O)n3C[C@@H]2[C@@H](CO)[C@@H]1C(=O)O	·	-10.3	-5.0	·	·	·	·
C[C@H]1CN([C@@H](C)CO)C(=O)c2cc(C3=CCCC3)cnc2O[C@H]1CN(C)C(=O)c1ccccc1	4.4	2.1	-0.7	·	·	·	·
CCC(=O)N1CC2(C1)CN(Cc1cccc(OC)c1)[C@H](CO)c1[nH]c3cc(OC)ccc3c12	-76.4	·	-1.4	·	·	·	·
C[C@H]1CN([C@@H](C)CO)C(=O)c2cc(C#Cc3ccccc3F)cnc2O[C@@H]1CN(C)C(=O)Cc1ccncc1	-74.7	95.2*	2.1	?	48.0	-3.3	11.6
COCC#Cc1ccc2c(c1)O[C@@H](CN(C)CC1CCCCC1)[C@@H](C)CN([C@@H](C)CO)S2(=O)=O	-70.3	105.3*	15.0	101.9*	84.8	11.2	40.2*
COc1ccc(NC(=O)N(C)C[C@@H]2Oc3ccc(NS(=O)(=O)c4ccc(C)cc4)cc3CC(=O)N([C@@H](C)CO)C[C@@H]2C)cc1	-2.3	-9.4	·	·	·	·	·
Cc1noc(C)c1NC(=O)N(C)C[C@@H]1Oc2c(NC(=O)Nc3ccc(C(F)(F)F)cc3)cccc2C(=O)N([C@H](C)CO)C[C@H]1C	-14.2	86.7	·	·	·	·	·
C[C@H]1CN([C@@H](C)CO)C(=O)c2cc(NC(=O)CCCN(C)C)ccc2O[C@@H]1CN(C)C	23.0	·	-0.8	·	·	·	·
CCCNC(=O)C[C@H]1C[C@H]2c3cc(NC(=O)C4CCOCC4)ccc3O[C@H]2[C@@H](CO)O1	14.7	·	-1.8	·	·	·	·
COc1ccc(CN(C)C[C@@H]2OCCCC[C@H](C)Oc3ccc(NC(=O)Nc4ccc5c(c4)OCO5)cc3C(=O)N([C@H](C)CO)C[C@@H]2C)cc1	-67.6	100.6*	·	94.0	106.4*	30.1	107.1*
COc1cc(CN2[C@@H]3CNC[C@H]2C3c2ccc(-c3cccnc3)cc2)cc(OC)c1 (stereo partly drawn)	0.1	·	-3.5	·	·	·	·
C[C@@H]1CN([C@H](C)CO)C(=O)c2ccccc2-c2ccccc2CO[C@@H]1CN(C)C	1.1	-27.3	3.9	·	·	·	·
COc1cccc(NC(=O)N(C)C[C@H]2Oc3cc(C#CC4(O)CCCC4)ccc3S(=O)(=O)N([C@H](C)CO)C[C@H]2C)c1	-57.5	·	-0.4	·	·	·	·
O=C(C1CC1)N1CCCCN2[C@@H](CO)[C@@H](c3ccc(C#CC4CC4)cc3)[C@@H]2C1	12.9	50.0	-14.8	·	·	·	·
C[C@H](CO)N1C[C@H](C)[C@H](CN(C)C(=O)Cc2ccccc2)OCCCC[C@H](C)Oc2ccc(N(C)C)cc2C1=O	-39.0	104.2*	-0.2	?	25.3	-10.1	-23.3
CCCC#Cc1ccc2c(c1)O[C@@H](CN(C)Cc1ccncc1)[C@H](C)CN([C@@H](C)CO)S2(=O)=O	-86.8*	120.9*	15.5	101.0*	107.1*	62.9*	103.7*
C[C@@H]1CCCCO[C@H](CN(C)C(=O)C2CCCCC2)[C@@H](C)CN([C@@H](C)CO)C(=O)c2cc(NC(=O)Nc3cccc4ccccc34)ccc2O1	-92.1*	?	-2.5	102.5*	102.0*	-18.9	-2.6
C[C@H]1CN([C@@H](C)CO)C(=O)c2cccc(NC(=O)Nc3ccc4c(c3)OCO4)c2O[C@H]1CN(C)S(=O)(=O)c1ccc(Cl)cc1	8.0	21.7	·	·	·	·	·
C[C@@H]1CN([C@@H](C)CO)C(=O)Cc2cc(NC(=O)C3CCCCC3)ccc2O[C@@H]1CN(C)C(=O)Nc1ccc(F)cc1	-5.7	2.7	-3.5	·	·	·	·
O=C(NCC1CCCCC1)[C@@H]1N[C@@H]2c3ccc(C4=CCCCC4)c(=O)n3C[C@@H]2[C@H]1CO	-6.2	30.8	2.4	·	·	·	·
SMILES	Pf Dd2 inh	T cruzi growth-1	C diff HTS	T cruzi growth-2	T cruzi growth-3	3T3 cytotox	NIH3T3 tox 2
C[C@H]1CCCCO[C@H](CN(C)C(=O)c2ccccc2)[C@@H](C)CN([C@@H](C)CO)C(=O)c2cc(NS(=O)(=O)c3cccs3)ccc2O1	-50.2	55.7	8.3	·	·	·	·
COc1ccc(NC(=O)Nc2ccc3c(c2)[C@@H]2C[C@@H](CC(=O)NC4CCCCC4)O[C@@H](CO)[C@@H]2O3)cc1	-4.6	1.1	7.4	·	·	·	·
C[C@@H]1CCCCO[C@@H](CN(C)Cc2ccc(Cl)c(Cl)c2)[C@@H](C)CN([C@H](C)CO)C(=O)c2cc(NC(=O)Nc3ccccc3)ccc2O1	-8.5	93.6	1.8	·	·	·	·
COc1cccc(C(=O)Nc2ccc3c(c2)OC[C@@H](C)N(CCc2ccccc2)C[C@H](C)[C@@H](OC)CN(C)C3=O)c1	-2.1	110.0*	·	110.0*	55.7	-18.9	-4.9
CO[C@H]1CN(C)C(=O)c2cc(NC(=O)Nc3cccc(Cl)c3)ccc2OC[C@H](C)N(C)C[C@@H]1C	-27.2	-129.1	-3.0	·	·	·	·
CC(=O)Nc1ccc2c(c1)C(=O)N(C)[C@@H]1CC[C@H](CC(=O)NCc3ccc(F)cc3)O[C@H]1CO2	-0.9	-8.2	5.1	·	·	·	·
C[C@@H]1CCCCO[C@H](CN(C)Cc2ccc3c(c2)OCO3)[C@H](C)CN([C@@H](C)CO)C(=O)c2cc(NC(=O)Nc3ccccc3)ccc2O1	?	16.4	5.4	·	·	·	·
COc1ccc(NC(=O)Nc2cccc3c2O[C@@H](CN(C)Cc2ccc(Cl)c(Cl)c2)[C@H](C)CN([C@@H](C)CO)C3=O)cc1	-35.7	116.4*	5.4	99.2*	102.0*	14.5	53.0*

Assay outcomes from PubChem BioAssay.
